Laboratory results as given in PubChem BioAssay.
Active and inactive are the calls of the source.

Legend:
[1] = tested on: Plasmodium falciparum Sir2 (PF13_0152, Sir2A); test: Plasmodium falciparum Sir2A binding compounds – biochemical, small-molecule microarray, 635 nm fluorescence, primary screen (AID 1098); conditions: fluorescence 635 nm, higher = more signal;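 further: score merges spot fluorescence intensity with its signal-to-noise ratio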
[2] = probe aDKK1 binding to arrayed compounds – biochemical, biotinylated probe, 635/667 nm fluorescence, primary screen (AID 1099); conditions: small-molecule microarray, higher = more signal;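 further: score merges 667nm spot fluorescence with signal to noise across triplicate slides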
[3] = probe aCHRDL2 binding to arrayed compounds – biochemical, biotinylated probe, 635/667 nm fluorescence, primary screen (AID 1100); conditions: small-molecule microarray, higher = more signal
[4] = change in splice reporter luminescence, either direction, cell-based, HEK293, spliceosome inhibition project, primary screen (AID 1101); conditions: HEK293 splicing luciferase reporter, 24 h, higher = more signal, called active from +8 up or from −8 down;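 further: HEK293 cells carrying a splicing-competent luciferase reporter gene; test concentration not given here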
[5] = biological target: Fibroblast growth factor 10 (Homo sapiens) (UniProt O15520); test: compounds binding fibroblast growth factor 10 – biochemical, small-molecule microarray, 635 nm fluorescence, primary screen (AID 1102); conditions: FGF10 binding, fluorescence 635 nm, higher = more signal
Sequence of Fibroblast growth factor 10 (Homo sapiens) (O15520 whole entry, looked up): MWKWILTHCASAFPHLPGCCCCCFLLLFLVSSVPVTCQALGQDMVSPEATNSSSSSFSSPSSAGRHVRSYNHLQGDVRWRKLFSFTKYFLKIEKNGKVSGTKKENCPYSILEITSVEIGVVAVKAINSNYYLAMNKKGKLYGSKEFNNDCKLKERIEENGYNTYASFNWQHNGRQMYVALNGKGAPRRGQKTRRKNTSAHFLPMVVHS

[6] = tested on: glycogen synthase kinase-3 (GSK3A per assay name; protocol says GSK3B); test: compounds binding glycogen synthase kinase-3 – biochemical, small-molecule microarray, 635 nm fluorescence, GSK3A, primary screen (AID 1103); conditions: fluorescence 635 nm, higher = more signal; further: the record names both GSK3A and GSK3B
[7] = biological target: Epidermal growth factor receptor (Homo sapiens) (UniProt P00533); test: compounds binding epidermal growth factor receptor – biochemical, small-molecule microarray, 635 nm fluorescence, primary screen (AID 1104); conditions: EGFR binding, higher = more signal;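 further: score merges 667 nm emission intensity with spot signal to noise over triplicate slides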
Sequence of Epidermal growth factor receptor (Homo sapiens) (P00533 whole entry, looked up): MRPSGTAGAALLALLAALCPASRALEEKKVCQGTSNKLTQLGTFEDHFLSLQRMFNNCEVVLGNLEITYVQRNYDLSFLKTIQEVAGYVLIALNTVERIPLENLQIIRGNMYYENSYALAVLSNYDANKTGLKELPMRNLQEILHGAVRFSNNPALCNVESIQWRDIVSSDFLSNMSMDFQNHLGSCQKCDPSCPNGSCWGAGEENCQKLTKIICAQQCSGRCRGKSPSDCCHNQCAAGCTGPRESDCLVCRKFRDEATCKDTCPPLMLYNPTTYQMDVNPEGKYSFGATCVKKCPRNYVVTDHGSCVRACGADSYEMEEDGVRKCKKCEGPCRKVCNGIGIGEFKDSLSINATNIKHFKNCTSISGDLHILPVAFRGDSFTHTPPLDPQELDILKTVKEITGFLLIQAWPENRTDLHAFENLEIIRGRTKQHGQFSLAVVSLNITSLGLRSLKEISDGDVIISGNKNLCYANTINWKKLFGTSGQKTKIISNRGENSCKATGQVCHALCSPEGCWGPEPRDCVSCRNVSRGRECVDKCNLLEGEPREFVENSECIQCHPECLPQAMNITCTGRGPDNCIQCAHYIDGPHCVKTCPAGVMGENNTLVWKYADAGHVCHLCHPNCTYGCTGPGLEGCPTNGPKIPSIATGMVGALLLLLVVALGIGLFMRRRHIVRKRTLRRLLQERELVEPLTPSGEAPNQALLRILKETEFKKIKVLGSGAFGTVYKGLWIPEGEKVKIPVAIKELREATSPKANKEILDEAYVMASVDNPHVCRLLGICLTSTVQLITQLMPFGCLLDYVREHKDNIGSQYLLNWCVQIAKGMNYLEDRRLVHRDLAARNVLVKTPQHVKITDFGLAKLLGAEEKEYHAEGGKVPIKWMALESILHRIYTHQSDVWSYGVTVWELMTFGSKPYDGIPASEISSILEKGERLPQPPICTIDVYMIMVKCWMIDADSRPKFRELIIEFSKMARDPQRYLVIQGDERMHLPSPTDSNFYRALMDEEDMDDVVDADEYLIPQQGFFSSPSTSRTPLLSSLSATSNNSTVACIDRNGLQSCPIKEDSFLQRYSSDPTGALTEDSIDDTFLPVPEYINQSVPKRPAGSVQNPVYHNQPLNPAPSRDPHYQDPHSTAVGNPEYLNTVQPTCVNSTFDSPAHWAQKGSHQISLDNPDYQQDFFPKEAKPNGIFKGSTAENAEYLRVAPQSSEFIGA

[8] = biological target: Follistatin-related protein 3 (Homo sapiens) (UniProt O95633); test: compounds binding follistatin-related protein 3 – biochemical, small-molecule microarray, 635 nm fluorescence, primary screen (AID 1105); conditions: FSTL3 binding, higher = more signal;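 further: score merges emission near 667 nm and signal to noise per printed spot across three slides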
Sequence of Follistatin-related protein 3 (Homo sapiens) (O95633 whole entry, looked up): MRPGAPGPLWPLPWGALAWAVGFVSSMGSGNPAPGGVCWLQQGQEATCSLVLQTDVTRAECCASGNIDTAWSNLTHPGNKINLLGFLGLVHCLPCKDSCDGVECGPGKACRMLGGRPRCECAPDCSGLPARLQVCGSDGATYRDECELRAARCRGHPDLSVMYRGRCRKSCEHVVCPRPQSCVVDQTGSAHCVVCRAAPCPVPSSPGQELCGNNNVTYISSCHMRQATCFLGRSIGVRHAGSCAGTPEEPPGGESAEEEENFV

[9] = biological target: Dickkopf-related protein 1 (Homo sapiens) (UniProt O94907); test: small molecules binding DKK1 protein – biochemical, small-molecule microarray, 635 nm fluorescence scan, primary screen (AID 1106); conditions: higher = more signal;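 further: score merges emission near 667 nm with signal to noise over three replicate slides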
Sequence of Dickkopf-related protein 1 (Homo sapiens) (O94907 whole entry, looked up): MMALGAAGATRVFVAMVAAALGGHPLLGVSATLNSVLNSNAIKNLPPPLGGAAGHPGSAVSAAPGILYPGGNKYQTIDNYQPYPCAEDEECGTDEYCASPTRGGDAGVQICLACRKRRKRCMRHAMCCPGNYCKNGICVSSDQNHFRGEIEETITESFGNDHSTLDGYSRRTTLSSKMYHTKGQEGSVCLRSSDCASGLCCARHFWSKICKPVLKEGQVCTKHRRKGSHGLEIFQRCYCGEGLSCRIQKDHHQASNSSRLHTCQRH

[10] = tested on: Inhibin beta A chain (activin A); test: small molecules binding activin A – biochemical, small-molecule microarray, 635 nm fluorescence scan, primary screen (AID 1107); conditions: INHBA, higher = more signal;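 further: mouse activin A protein probed at 4.33 µg/mL on printed slides; score merges bound-protein fluorescence near 667 nm with spot signal-to-noise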
[11] = tested on: Human papillomavirus type 1a protein E7 (residues 44-93); test: small molecules binding HPV E7 44-93 – biochemical, small-molecule microarray, residues 44-93, 635 nm fluorescence, primary screen (AID 1108); conditions: fluorescence 635 nm, higher = more signal;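 further: E7 fragment applied at 1 µg/mL in TBST for 1 h at 4 C; score combines spot fluorescence with its signal to noise ratio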
[12] = hepatitis C replication reporter changes, two-sided – Huh7 cells, luciferase reporter, HCV replication inhibitor project, primary screen (AID 1109); conditions: Huh7 HCV replicon luciferase reporter, 48 h; higher = more signal;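 further: huh7 hepatoma cells harbouring a luciferase neomycin HCV replicon reporter; luciferase luminescence as measure of HCV replicon replication; test concentration not given here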
[13] = biological target: Left-right determination factor 2 (Homo sapiens) (UniProt O00292); test: small molecules binding LEFTY2 protein – biochemical, small-molecule microarray, 635 nm fluorescence scan, primary screen (AID 1110); conditions: higher = more signal
Sequence of Left-right determination factor 2 (Homo sapiens) (O00292 whole entry, looked up): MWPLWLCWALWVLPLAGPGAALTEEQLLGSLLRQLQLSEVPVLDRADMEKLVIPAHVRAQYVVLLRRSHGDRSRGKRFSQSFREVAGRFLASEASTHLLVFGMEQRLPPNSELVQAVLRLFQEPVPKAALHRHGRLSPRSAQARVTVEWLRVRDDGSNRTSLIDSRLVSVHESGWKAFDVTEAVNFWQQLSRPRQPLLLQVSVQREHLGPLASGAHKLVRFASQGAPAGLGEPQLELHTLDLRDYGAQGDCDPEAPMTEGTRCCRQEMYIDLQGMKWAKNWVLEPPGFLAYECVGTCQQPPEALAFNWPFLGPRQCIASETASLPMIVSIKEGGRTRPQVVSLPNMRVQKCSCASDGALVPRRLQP

[14] = biological target: Calmodulin-1 (Homo sapiens) (UniProt P0DP23); test: small molecules binding calmodulin-1 with EGTA – biochemical, small-molecule microarray, Cy5-labelled CALM1, profiling panel (AID 1111); conditions: Cy5-CALM1 binding fluorescence, higher = more signal;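 further: labelled calmodulin applied in Tris saline Tween buffer holding calcium plus EGTA and DTT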
[15] = biological target: Calmodulin-1 (Homo sapiens) (UniProt P0DP23); test: small molecules binding Ca-loaded calmodulin-1 – biochemical, small-molecule microarray, Cy5-labelled CALM1, plus calcium, artefact control for SMM control-protein annotation, profiling panel (AID 1112); conditions: Cy5-CALM1 binding fluorescence, higher = more signal;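 further: score merges spot fluorescence with signal to noise from triplicate slides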
[16] = probe aWnt5a binding to arrayed compounds – biochemical, biotinylated probe, 635/667 nm fluorescence, primary screen (AID 1113); conditions: small-molecule microarray, higher = more signal;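 further: score merges 667 nm fluorescence intensity with signal-to-noise per printed feature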
[17] = probe aShh binding to arrayed compounds – biochemical, biotinylated probe, 635/667 nm fluorescence, primary screen (AID 1114); conditions: small-molecule microarray, higher = more signal;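 further: probe is biotin-labelled aShh protein from a stem cell growth factor screen; measures binding of labelled protein to compounds printed on the slide; score merges feature fluorescence at 667 nm with signal-to-noise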
[18] = probe aNog binding to arrayed compounds – biochemical, biotinylated probe, 635/667 nm fluorescence, primary screen (AID 1115); conditions: small-molecule microarray, higher = more signal;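 further: probe is biotinylated aNog protein used at 0.15 µg/mL for 1 h at 4 C; z-score combines 667 nm fluorescence of each spot with its signal to noise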
[19] = biological target: Torsin-1A-interacting protein 1 (Homo sapiens) (UniProt Q5JTV8); test: compound microarray binding of lysate hLAP1 – cell lysate, small-molecule microarray, COS7 lysate, 635/667 nm fluorescence, primary screen (AID 1116); conditions: 635 nm fluorescence, higher = more signal
Sequence of Torsin-1A-interacting protein 1 (Homo sapiens) (Q5JTV8 whole entry, looked up): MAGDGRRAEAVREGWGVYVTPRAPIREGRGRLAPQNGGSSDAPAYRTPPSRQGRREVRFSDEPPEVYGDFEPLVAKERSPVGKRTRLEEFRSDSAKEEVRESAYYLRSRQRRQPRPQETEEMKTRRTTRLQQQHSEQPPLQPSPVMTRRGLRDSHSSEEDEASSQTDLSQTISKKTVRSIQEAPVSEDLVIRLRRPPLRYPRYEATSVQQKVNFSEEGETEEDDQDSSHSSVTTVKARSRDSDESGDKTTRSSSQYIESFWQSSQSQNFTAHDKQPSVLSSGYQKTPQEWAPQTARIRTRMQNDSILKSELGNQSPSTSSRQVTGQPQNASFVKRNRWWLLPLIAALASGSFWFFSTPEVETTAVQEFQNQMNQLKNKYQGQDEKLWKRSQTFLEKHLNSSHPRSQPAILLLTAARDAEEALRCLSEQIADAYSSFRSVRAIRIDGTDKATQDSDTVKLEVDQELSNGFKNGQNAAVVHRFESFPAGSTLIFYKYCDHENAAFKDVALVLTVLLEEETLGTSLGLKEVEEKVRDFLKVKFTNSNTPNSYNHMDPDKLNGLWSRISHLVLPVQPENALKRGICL

[20] = biological target: Alpha-bungarotoxin (Bungarus multicinctus) (UniProt P60615); test: compounds binding labelled alpha-BTX control protein – biochemical, small-molecule microarray, Alexa647 label, 635/667 nm fluorescence, artefact control for SMM control protein annotation, profiling panel (AID 1117); conditions: alpha-BTX-A647 binding fluorescence, higher = more signal
Sequence of Alpha-bungarotoxin (Bungarus multicinctus) (P60615 whole entry, looked up): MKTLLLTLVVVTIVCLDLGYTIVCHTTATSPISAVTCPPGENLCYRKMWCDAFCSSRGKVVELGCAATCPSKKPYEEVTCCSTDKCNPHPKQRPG

| Structure (SMILES) | composite z-score [1] | composite z-score [2] | composite z-score [3] | z-score [4] | composite z-score [5] | composite z-score [6] | composite z-score [7] | composite z-score [8] | composite z-score [9] | composite z-score [10] | composite z-score [11] | z-score [12] | composite z-score [13] | composite z-score [14] | composite z-score [15] | composite z-score [16] | composite z-score [17] | composite z-score [18] | composite z-score [19] | composite z-score [20] |
| --- | --- | --- | --- | --- | --- | --- | --- | --- | --- | --- | --- | --- | --- | --- | --- | --- | --- | --- | --- | --- |
| COCCOC(=O)N1C(=O)[C@@]2(c3ccccc31)[C@H](c1ccccc1OCCO)N1[C@H](c3ccccc3)[C@H](c3ccccc3)OC(=O)[C@H]1[C@@H]2C(=O)N1CCN(c2ncccn2)CC1 | 1.21 | 0.386 | 0.72 | -0.869 (inactive) | 0.357 | 0.852 | 0.792 | 0.555 | 0.471 | -0.0468 | 0.771 | -2.73 | 0.567 | 1.69 | 0.614 | -0.096 | 0.199 | 0.441 | 1.24 | 1.46 |
| C[N+](C)(C)CCCC[C@@H]1NC(=O)[C@H]2C[C@@H](C(=O)NCCCCCCNC(=O)CS)[C@@H](c3cccc(OCCO)c3)N2C1=O | 0.726 | -0.0575 | 0.861 | -0.213 (inactive) | -0.85 | -0.805 | -1.06 | -0.994 | -0.602 | -0.57 | -1.51 | -0.242 | -1.55 | -0.149 | 0.105 | -0.202 | -0.17 | -0.175 | -0.933 | -1.06 |
| CCN(CC)c1ccc(N2CC=CC34O[C@@H]5C=CCCOC(=O)C5[C@H]3C(=O)N(CCCCCCO)[C@@H]4C2=O)cc1 (stereo not given in full) | 1.93 | -0.0776 | 0.414 | -1.98 (inactive) | -1.26 | -0.39 | -0.661 | -0.879 | -0.555 | 0.816 | -0.873 | 0.234 | -0.395 | -0.235 | 0.307 | -0.096 | -0.26 | -0.229 | 1.33 | -0.419 |
| C=C(COC)/C(=C/C[C@H](OC(C)=O)c1ccc(CO)o1)c1cc(C(=O)OC)ccc1OC | 1.12 | 0.667 | -0.201 | -0.0994 (inactive) | 0.483 | -0.0434 | -0.173 | -0.0145 | -0.164 | 1.32 | 0.487 | -0.246 | -0.151 | -0.0624 | 0.204 | -0.0107 | -0.105 | -0.0489 | 0.0742 | -0.136 |
| COc1ccc(CCNC(=O)[C@@]2(Sc3ccc(C)cc3)CC(=O)N(C3Cc4ccccc4C3)[C@@H]2c2ccc(CO)cc2I)cc1 | 1.09 | 0.736 | 0.575 | -1.27 (inactive) | -0.461 | -0.64 | -0.895 | -0.856 | -1.41 | 0.48 | 0.615 | -2.48 | -0.911 | 0.113 | 0.795 | -0.0398 | -0.0234 | 0.136 | 0.548 | 1.59 |
| N#Cc1ccc(NN2C(C(O)C(c3ccccc3)c3ccccc3)C=CC3C(=O)N(c4ccccc4)C(=O)C32)cc1 (stereo not given) | 0.793 | 0.609 | 0.725 | -0.327 (inactive) | 1.2 | 1.28 | -0.0158 | 0.864 | -1.06 | 0.0017 | 1.46 | -0.734 | 0.0908 | 1.87 | 0.609 | 0.0768 | 0.392 | 1.72 | 0.307 | 1.91 |
| CC(C)OC(=O)C=C1C[C@@H](c2ccccn2)O[C@@H](c2ccccn2)O1 | -0.152 | -0.778 | -1.68 | 1.08 (inactive) | 0.627 | 0.201 | 0.891 | 1.1 | 1.47 | 1.21 | -0.0187 | -0.884 | 1.05 | -1.38 | -0.98 | -0.0607 | 0.489 | -0.457 | 0.429 | 0.6 |
| CCCC[C@@H]1C[C@H]1[C@@H](NC(=O)c1cccs1)c1ccc(-c2ccccc2)cc1 | -0.0357 | -0.0102 | 0.69 | -1.23 (inactive) | 0.655 | -0.595 | -0.0136 | 0.369 | -0.116 | 1.3 | 0.495 | -2.05 | -0.0554 | 0.362 | 0.295 | -0.0704 | -0.138 | 0.103 | 0.254 | -0.474 |
| COC(=O)[C@]1(CCC(=O)OC(C)(C)C)N=C(c2ccc(OCCCO)cc2)O[C@@H]1c1ccccc1CN=[N+]=[N-] | 1.09 | 1.09 | 1.07 | -1.03 (inactive) | 0.432 | -0.109 | -0.843 | -0.307 | -0.696 | 0.26 | -0.0058 | -3.32 | -0.684 | 0.884 | 0.367 | -0.0045 | 0.147 | 0.977 | 0.157 | 0.869 |
| OCCCC1=CC(c2cccs2)N(Cc2cc3c(cc2Br)OCO3)CC1 (stereo not given) | 0.725 | -0.16 | 0.197 | -0.252 (inactive) | 0.21 | -0.0247 | -0.275 | -0.0688 | 0.211 | 1.01 | 0.172 | -0.807 | -0.0241 | 0.0466 | -0.16 | -0.137 | -0.0011 | -0.105 | 0.26 | 1.36 |
| COc1ccccc1CN1C(=O)c2ccccc2[C@@]2(Cc3ccccc3N(CC(C)C)C2=O)[C@@H]1c1ccc(CO)cc1 | -0.327 | -0.266 | 0.124 | -0.686 (inactive) | -0.285 | -0.882 | -0.284 | -0.0344 | 0.0603 | 0.522 | -0.461 | -0.785 | -0.389 | -0.235 | -0.69 | -0.091 | -0.214 | -0.175 | -0.247 | -0.257 |
